For nine molecules, binding signal results are on record in article PMC8222333, “AsCas12a ultra nuclease facilitates the rapid generation of therapeutic cell medicines”.

Sequences and labels used below:
B1: GCCT (dsDNA)
DNA 1: GCTATCTAGTGCTCAGTACGCACTGGCCTAGGAAACTTCTGGCAGGACCAGGTCATGAGATCGGAAGAGCACACGTCTGAACTCCAGTCA
DNA 2: TGACTGGAGTTCAGACGTGTGCTCTTCCGATCTCATGACCTGGTCCTGCCAGAAGTTTCCTAGGCCAGTGCGTACTGAGCACTAGATAGC
RNA: AAUUUCUACUCUUGUAGAUAGGAAACUUCUGGCAGGACC
B2: GGCT (dsDNA)
DNA 1: GCTATCTAGTGCTCAGTACGCACTGGGCTAGGAAACTTCTGGCAGGACCAGGTCATGAGATCGGAAGAGCACACGTCTGAACTCCAGTCA
DNA 2: TGACTGGAGTTCAGACGTGTGCTCTTCCGATCTCATGACCTGGTCCTGCCAGAAGTTTCCTAGCCCAGTGCGTACTGAGCACTAGATAGC
RNA: AAUUUCUACUCUUGUAGAUAGGAAACUUCUGGCAGGACC
B3: GGAA (dsDNA)
DNA 1: GCTATCTAGTGCTCAGTACGCACTGGGAAAGGAAACTTCTGGCAGGACCAGGTCATGAGATCGGAAGAGCACACGTCTGAACTCCAGTCA
DNA 2: TGACTGGAGTTCAGACGTGTGCTCTTCCGATCTCATGACCTGGTCCTGCCAGAAGTTTCCTTTCCCAGTGCGTACTGAGCACTAGATAGC
RNA: AAUUUCUACUCUUGUAGAUAGGAAACUUCUGGCAGGACC
B4: GGAG (dsDNA)
DNA 1: GCTATCTAGTGCTCAGTACGCACTGGGAGAGGAAACTTCTGGCAGGACCAGGTCATGAGATCGGAAGAGCACACGTCTGAACTCCAGTCA
DNA 2: TGACTGGAGTTCAGACGTGTGCTCTTCCGATCTCATGACCTGGTCCTGCCAGAAGTTTCCTCTCCCAGTGCGTACTGAGCACTAGATAGC
RNA: AAUUUCUACUCUUGUAGAUAGGAAACUUCUGGCAGGACC
B5: GGCC (dsDNA)
DNA 1: GCTATCTAGTGCTCAGTACGCACTGGGCCAGGAAACTTCTGGCAGGACCAGGTCATGAGATCGGAAGAGCACACGTCTGAACTCCAGTCA
DNA 2: TGACTGGAGTTCAGACGTGTGCTCTTCCGATCTCATGACCTGGTCCTGCCAGAAGTTTCCTGGCCCAGTGCGTACTGAGCACTAGATAGC
RNA: AAUUUCUACUCUUGUAGAUAGGAAACUUCUGGCAGGACC
B6: GGAT (dsDNA)
DNA 1: GCTATCTAGTGCTCAGTACGCACTGGGATAGGAAACTTCTGGCAGGACCAGGTCATGAGATCGGAAGAGCACACGTCTGAACTCCAGTCA
DNA 2: TGACTGGAGTTCAGACGTGTGCTCTTCCGATCTCATGACCTGGTCCTGCCAGAAGTTTCCTATCCCAGTGCGTACTGAGCACTAGATAGC
RNA: AAUUUCUACUCUUGUAGAUAGGAAACUUCUGGCAGGACC
B7: GGAC (dsDNA)
DNA 1: GCTATCTAGTGCTCAGTACGCACTGGGACAGGAAACTTCTGGCAGGACCAGGTCATGAGATCGGAAGAGCACACGTCTGAACTCCAGTCA
DNA 2: TGACTGGAGTTCAGACGTGTGCTCTTCCGATCTCATGACCTGGTCCTGCCAGAAGTTTCCTGTCCCAGTGCGTACTGAGCACTAGATAGC
RNA: AAUUUCUACUCUUGUAGAUAGGAAACUUCUGGCAGGACC
B8: GGCA (dsDNA)
DNA 1: GCTATCTAGTGCTCAGTACGCACTGGGCAAGGAAACTTCTGGCAGGACCAGGTCATGAGATCGGAAGAGCACACGTCTGAACTCCAGTCA
DNA 2: TGACTGGAGTTCAGACGTGTGCTCTTCCGATCTCATGACCTGGTCCTGCCAGAAGTTTCCTTGCCCAGTGCGTACTGAGCACTAGATAGC
RNA: AAUUUCUACUCUUGUAGAUAGGAAACUUCUGGCAGGACC
B9: GCGT (dsDNA)
DNA 1: GCTATCTAGTGCTCAGTACGCACTGGCGTAGGAAACTTCTGGCAGGACCAGGTCATGAGATCGGAAGAGCACACGTCTGAACTCCAGTCA
DNA 2: TGACTGGAGTTCAGACGTGTGCTCTTCCGATCTCATGACCTGGTCCTGCCAGAAGTTTCCTACGCCAGTGCGTACTGAGCACTAGATAGC
RNA: AAUUUCUACUCUUGUAGAUAGGAAACUUCUGGCAGGACC
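Note: relative affinity from the bound to unbound sequence frequency ratio in Spec-seq.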

For one test, the target named is dAsCas12a S542R (Acidaminococcus sp., UniProt U2UMQ6 1-1307, S542R;D908A;E993A;D1235A). The test can be described thus: Spec-seq (native PAGE EMSA with sequencing of bound and unbound); 25 mM Tris-HCl pH 7.4, 150 mM KCl, 5 mM MgCl2, 10% glycerol, 1 mM DTT, 40 ng/uL salmon sperm DNA; 400 nM Cas12a, 480 nM crRNA, 50 nM library, 37 C 1 h; native PAGE at room temperature; high values mean tight binding. Particulars: protein: recombinant.
Turning to B1, the binding signal is -7.86 lnKA.
On to B2, for which the binding signal is -8.78 lnKA.
On to B3, for which the binding signal was -8.88 lnKA.
Consider B4, for which the binding signal was -8.39 lnKA.
Turning to B5, the binding signal was -8.47 lnKA.
As for B6, the binding signal was -8.54 lnKA.
In the case of B7, the binding signal is -8.47 lnKA.
B8: the binding signal was -8.26 lnKA.
Take B9: the binding signal is -8.52 lnKA.

Another test has as its target d-enCas12a (Acidaminococcus sp., UniProt U2UMQ6 1-1307, E174R;S542R;K548R;D908A;E993A;D1235A). Described as above. To be noted: protein: recombinant.
B1: the binding signal was -5.97 lnKA.
B2: the binding signal is -5.68 lnKA.
For B3, the binding signal was -5.71 lnKA.
On the same count and under the same terms, the value for B4 was -5.85 lnKA; that for B5 was -3.7 lnKA.
In the case of B6, the binding signal is -5.99 lnKA.
On the same count and under the same terms, the result for B7 reads -5.75 lnKA; that for B8, -4.74 lnKA.
As for B9, the binding signal is -5.91 lnKA.

The next test concerns the target d-enCas12a-Ultra (Acidaminococcus sp., UniProt U2UMQ6 1-1307, E174R;S542R;K548R;M537R;F870L;D908A;E993A;D1235A). The test is described as above. Particulars: protein: recombinant.
For B1, the binding signal is -2.67 lnKA.
As for B2, the binding signal is -2.87 lnKA.
Same read-out and setting: the result for B3 reads -3.48 lnKA; that for B4, -3.43 lnKA.
For the molecule B5, the binding signal was -0.996 lnKA.
As for B6, the binding signal was -3.45 lnKA.
With B7, the binding signal was -3.35 lnKA.
In the case of B8, the binding signal is -1.64 lnKA.
On the same count and under the same terms, the result for B9 reads -3.51 lnKA.
